In PubChem BioAssay (NCI):
This is part of a sample that, as a whole, favours compounds with a hit. Of some 79,000 tested, about 15% had one in any assay. Cut-off read from the data, not from the text of the source: active = growth inhibition above about 70%; inactive = the rest.

Assays:
[1] = NCI Yeast Anticancer Drug Screen. Data for the rad50 strain (AID 155);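 note: 0% = growth of vehicle-only cultures of the same strain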; conditions: S. cerevisiae rad50 strain growth inhibition; at 50.0 µM; stronger effect = higher value
Procedure, shortened: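 Compounds were tested on a yeast strain with an engineered DNA damage repair alteration; the reported value is growth inhibition normalised to vehicle treatment.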

[2] = NCI Yeast Anticancer Drug Screen. Data for the mec2-1 strain (AID 157); conditions: S. cerevisiae mec2-1 strain, at 50.0 µM, stronger effect = higher value
Procedure, shortened: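 mec2-1 yeast strain, carrying an alteration in DNA damage repair or cell cycle control, was exposed to compounds; growth inhibition was measured relative to vehicle-treated controls.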

[3] = NCI Yeast Anticancer Drug Screen. Data for the sgs1 mgt1 strain (AID 161);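 note: 0% = growth of cultures given vehicle only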; conditions: S. cerevisiae sgs1 mgt1 strain, at 50.0 µM, stronger effect = higher value
Procedure, shortened: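 This yeast growth screen uses a strain with defined DNA-repair lesions; compound-treated growth is compared with vehicle-treated growth.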

[4] = NCI Yeast Anticancer Drug Screen. Data for the cln2 rad14 strain (AID 165);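 note: 0% = growth equal to vehicle treated cultures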; conditions: S. cerevisiae cln2 rad14 strain, at 50.0 µM, stronger effect = higher value
Procedure, shortened: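 Yeast carrying cln2 and rad14 alterations (cell cycle control and DNA damage repair) were exposed to compounds. Growth inhibition was measured against vehicle-treated controls.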

[5] = NCI Yeast Anticancer Drug Screen. Data for the bub3 strain (AID 167); conditions: S. cerevisiae bub3 mutant strain, at 50.0 µM, stronger effect = higher value
Procedure, shortened: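 Growth of a checkpoint-deficient yeast mutant is measured after compound exposure. Values represent inhibition relative to vehicle.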

[6] = NCI Yeast Anticancer Drug Screen. Data for the mlh1 rad18 strain (AID 175); conditions: S. cerevisiae mlh1 rad18 strain growth inhibition; at 50.0 µM; stronger effect = higher value
Procedure, shortened: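 Growth inhibition of the yeast strain was measured after compound exposure and expressed relative to vehicle-treated controls. The strain carries defined defects in DNA damage repair.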

Measured: growth inhibition

CC1(C)CC([NH-])(C(=O)O)CC(C)(C)N1O.CC1(C)CC([NH-])(C(=O)O)CC(C)(C)N1O.[Cu+2]
inactive: [1] 27.6% | [2] -17.9% | [3] 16.5% | [4] -20.3% | [5] 0.7% | [6] 4.55%

CSC1=C(C#N)C(=O)N(c2ccc(C)cc2)C(=O)C1C#N (stereo not drawn)
inactive: [1] 26.1% | [2] 12.2% | [3] 31.1% | [4] 24.4% | [5] 5.5% | [6] 20.3%

NC(N)=Nc1ccc(CC(N)C(=O)NCC(=O)C(CC(=O)O)c2ncc(NC(=O)C(F)(F)F)o2)cc1 (stereo not drawn)
inactive: [1] -17.4% | [2] -1.75% | [3] -5.15% | [4] -4% | [5] -19.6% | [6] 7.35%

Cc1[nH]c2ccc(C(=O)NN)cc2c1CC(=O)NN
inactive: [1] 12.2% | [2] 8.45% | [3] 14.8% | [4] -23.1% | [5] 6.55% | [6] 25.1%

COC1=C(OC)C(=O)C(C(=O)CCCCC(=O)O)=C(C)C1=O
inactive: [1] 4.8% | [2] 0.5% | [3] 8.5% | [4] -35.4% | [5] 2.9% | [6] 13.9%

COc1cc(/C=N/N2CN(C(C)C(=O)O)B(NCCC(C)C)N=C2N)cc(OC)c1 (stereo not drawn)
inactive: [1] 0.85% | [2] -10.4% | [3] 22% | [4] -3.7% | [5] 23.6% | [6] -6%

CC1(COc2ccccc2)NC(=O)c2ccccc2O1 (stereo not drawn)
inactive: [1] -5.85% | [2] -13.4% | [3] 10.6% | [4] -46.2% | [5] 0.85% | [6] -6.25%

CN(C)P(=O)(Nc1ccc(Cl)cc1)Nc1ccc(Cl)cc1
inactive: [1] 11.7% | [2] -1.9% | [3] 2.1% | [4] 3.9% | [5] 12.7% | [6] 7.5%

O=[N+]([O-])c1ccc(/C=C/c2csnn2)cc1
inactive: [1] -16.7% | [2] -31.8% | [3] -13.8% | [4] 22% | [5] 2% | [6] -24.6%

Cc1c(C)c(O)c2c(c1C)C(C)C(=O)OC2=O (stereo not drawn)
inactive: [1] 1.2% | [2] -37.8% | [3] -13.2% | [4] 10% | [5] -19.3% | [6] -0.15%

O=C1C=C2CCCCCCCC(C1)C2 (stereo not drawn)
inactive: [1] 11.8% | [2] 1.1% | [3] 2.25% | [4] -1.75% | [5] -1.15% | [6] 3.2%

C=C(c1ccccc1)C1(O)CCCCC1N(C)C (stereo not drawn)
inactive: [1] -24.4% | [2] -13.8% | [3] 0.7% | [4] -12.3% | [5] 10.9% | [6] 12.4%

CC1(O)c2ccccc2-c2c1n([O-])c1ccccc1[n+]2=O (stereo not drawn)
inactive: [1] 7.9% | [2] -6.2% | [3] 12.2% | [4] -43.9% | [5] -1.8% | [6] 3.9%

CO/[N+]([O-])=C\C(=O)N/C=C/C(=O)O
inactive: [1] 19.1% | [2] 5.85% | [3] 7.3% | [4] 18.7% | [5] 23.6% | [6] 15.2%

c1ccc2c(c1)NC(C1OC3CCCN3C1C1Nc3ccccc3S1)S2 (stereo not drawn)
inactive: [1] -43.2% | [2] -6% | [3] -28.6% | [4] -1.5% | [5] -14.1% | [6] -24.4%

CC(=O)OC1CCC2=C3CCC4(C)C(=O)CCC4C3C(O)C2(C)C1 (stereo not drawn)
inactive: [1] 0.05% | [2] -2% | [3] -5.3% | [4] -5.2% | [5] -14.3% | [6] -9.5%

COC(=O)CNN
inactive: [1] -6.05% | [2] -19.4% | [3] -14.8% | [4] -25.1% | [5] -7.25% | [6] 7.9%

N#CC(/C(=N/NC(=O)C(=O)NN)C(=O)NC12CC3CC(CC(C3)C1)C2)c1ccccc1 (stereo not drawn)
inactive: [1] 16.1% | [2] 10.8% | [3] 1% | [4] 1.4% | [5] 30.6% | [6] -2.05%
